Among all 7,700 compounds or so, about 15 (0.2%) were called active. Roughly 6% stayed inconclusive and do not appear here.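 The calls were made as follows: active = more than half of replicate wells with inhibition above about 18% (limit read from the data, passing the limit was not always enough); inconclusive = exactly half of replicate wells above that limit; inactive = fewer than half of replicates above it.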 Many of the other results were omitted from the sample, so actives are more common in it than they were.
The compounds below were run against Regulator of chromosome condensation (Homo sapiens) + GTP-binding nuclear protein Ran (Homo sapiens) + Importin subunit beta-1 (Homo sapiens) (UniProt P18754+P62826+Q14974) (assay: RanGTP/importin-beta interaction disruptors – biochemical, CFP-Ran/YFP-importin-beta FRET, RCC1, cell-free, primary screen (AID 434961;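 also: 0% = DMSO wells and 100% inhibition = RanGDP control wells on each plate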)). Details: active compounds read high, concentration not given here.
For `C[C@H]1CN([C@@H](C)CO)C(=O)Cc2cc(NC(=O)C3CC3)ccc2O[C@@H]1CN(C)C(=O)Nc1ccccc1`, the inhibition was -14.8% (inactive). In the case of `C[C@@H]1CCCCO[C@@H](CN(C)S(=O)(=O)c2ccc(F)cc2)[C@@H](C)CN([C@@H](C)CO)C(=O)c2cc(NC(=O)C3CCCCC3)ccc2O1`, the inhibition was 2.57% (inactive). For `C[C@@H]1CCCCO[C@@H](CN(C)Cc2ccncc2)[C@H](C)CN([C@@H](C)CO)C(=O)c2cc(NC(=O)c3ccncc3)ccc2O1`, the inhibition was 5.19% (inactive). For `Cc1noc(C)c1NC(=O)Nc1ccc2c(c1)C(=O)N([C@H](C)CO)C[C@H](C)[C@@H](CN(C)C(=O)Nc1c(C)noc1C)OCCCC[C@@H](C)O2`, the inhibition was 0.0737% (inactive). In the case of `Cc1noc(C)c1NC(=O)Nc1ccc2c(c1)C(=O)N([C@H](C)CO)C[C@@H](C)[C@@H](CN(C)C(=O)Nc1c(C)noc1C)OCCCC[C@@H](C)O2`, the inhibition was 20.4% (active). For `C[C@@H]1CCCCO[C@H](CN(C)C(=O)C2CCCCC2)[C@H](C)CN([C@@H](C)CO)C(=O)c2cc(NC(=O)c3ccncc3)ccc2O1`, the inhibition was 2% (inactive). `Cc1noc(C)c1NC(=O)N(C)C[C@@H]1Oc2ccc(NC(=O)C3CC3)cc2CC(=O)N([C@@H](C)CO)C[C@H]1C` was tested, and the inhibition was 3.34% (inactive). `C[C@H](CO)N1C[C@H](C)[C@H](CN(C)CC2CC2)Oc2c(NC(=O)c3ccc(-c4nccs4)cc3)cccc2C1=O` was tested, and the inhibition was -0.371% (inactive). In the case of `C[C@H](CO)N1C[C@H](C)[C@H](CN(C)Cc2ccncc2)OCCCC[C@H](C)Oc2ccc(NC(=O)CCCN(C)C)cc2C1=O`, the inhibition was 1.3% (inactive). In the case of `C[C@H](CO)N1C[C@H](C)[C@H](CN(C)S(=O)(=O)c2cn(C)cn2)Oc2ccc(N(C)C)cc2CC1=O`, the inhibition was -2.21% (inactive). In the case of `COc1ccc(NC(=O)Nc2ccc3c(c2)C(=O)N([C@@H](C)CO)C[C@H](C)[C@@H](CN(C)S(=O)(=O)c2cn(C)cn2)O3)cc1`, the inhibition was 1.4% (inactive). With `Cc1noc(C)c1S(=O)(=O)Nc1cccc2c1O[C@H](CN(C)C(=O)NC1CCCCC1)[C@H](C)CN([C@@H](C)CO)C2=O` the inhibition was -6.51% (inactive). `C[C@@H]1CN([C@@H](C)CO)C(=O)c2cccc(NS(C)(=O)=O)c2O[C@@H]1CN(C)Cc1ccncc1` was tested, and the inhibition was 0.304% (inactive). With `C[C@@H]1CN([C@@H](C)CO)C(=O)c2cc(NC(=O)Nc3cccc4ccccc34)ccc2O[C@H]1CN(C)C(=O)Nc1cccc2ccccc12` the inhibition was -2.16% (inactive). With `CNC[C@H]1OCCCC[C@@H](C)Oc2ccc(N)cc2C(=O)N([C@H](C)CO)C[C@@H]1C` the inhibition was 7.03% (inactive). For `COc1ccc(CN(C)C[C@H]2Oc3ccc(NC(=O)Nc4ccc(C(F)(F)F)cc4)cc3C(=O)N([C@H](C)CO)C[C@H]2C)cc1`, the inhibition was -1.47% (inactive). For `C[C@@H]1CN([C@H](C)CO)C(=O)c2cc(NC(=O)Cc3ccccc3)ccc2O[C@@H]1CN(C)C(=O)NC1CCCCC1`, the inhibition was 1.32% (inactive). `C[C@H](CO)N1C[C@H](C)[C@H](CN(C)C)Oc2ccc(NS(C)(=O)=O)cc2C1=O` was tested, and the inhibition was 4.53% (inactive). In the case of `C[C@@H]1CCCCO[C@@H](CN(C)S(C)(=O)=O)[C@H](C)CN([C@H](C)CO)C(=O)c2cc(NS(=O)(=O)c3ccccc3)ccc2O1`, the inhibition was -0.778% (inactive). In the case of `Cc1noc(C)c1NC(=O)N(C)C[C@@H]1Oc2ccc(NS(=O)(=O)c3cccs3)cc2C(=O)N([C@H](C)CO)C[C@@H]1C`, the inhibition was -1.63% (inactive). For `CNC[C@H]1Oc2ccc(NS(=O)(=O)c3cccs3)cc2CC(=O)N([C@H](C)CO)C[C@H]1C`, the inhibition was -0.195% (inactive). `C[C@H](CO)N1C[C@H](C)[C@H](CN(C)Cc2ccc(Cl)c(Cl)c2)Oc2c(NS(=O)(=O)c3cn(C)cn3)cccc2C1=O` was tested, and the inhibition was -0.00607% (inactive). In the case of `CNC[C@@H]1Oc2ccc(NC(=O)CCC(F)(F)F)cc2C(=O)N([C@@H](C)CO)C[C@H]1C`, the inhibition was 2.65% (inactive). In the case of `C[C@H](CO)N1C[C@H](C)[C@H](CN(C)CC2CC2)Oc2ccc(NC(=O)Nc3ccc4c(c3)OCO4)cc2CC1=O`, the inhibition was -0.0887% (inactive). In the case of `C[C@H](CO)N1C[C@H](C)[C@@H](CN(C)C(=O)Nc2cccc3ccccc23)Oc2ccc(NC(=O)NC3CCCCC3)cc2CC1=O`, the inhibition was -2.7% (inactive). For `C[C@@H]1CN([C@@H](C)CO)C(=O)c2cc(NS(=O)(=O)c3cccs3)ccc2O[C@@H](C)CCCCO[C@@H]1CN(C)C`, the inhibition was -3.73% (inactive). For `C[C@@H]1CN([C@@H](C)CO)C(=O)c2cccc(NS(C)(=O)=O)c2O[C@H]1CN(C)S(=O)(=O)c1cn(C)cn1`, the inhibition was 0.88% (inactive). `C[C@@H]1CCCCO[C@H](CN(C)C)[C@@H](C)CN([C@H](C)CO)C(=O)c2cc(NC(=O)Cc3ccccc3)ccc2O1` was tested, and the inhibition was -1.13% (inactive). In the case of `C[C@@H]1CCCCO[C@H](CN(C)C)[C@H](C)CN([C@H](C)CO)C(=O)c2cc(NC(=O)Nc3ccc4c(c3)OCO4)ccc2O1`, the inhibition was 7.53% (inactive). For `C[C@H]1CN([C@@H](C)CO)C(=O)c2cc(NC(=O)C3CC3)ccc2O[C@@H]1CN(C)Cc1ccc(Cl)c(Cl)c1`, the inhibition was -5.2% (inactive). For `C[C@@H]1CN([C@H](C)CO)C(=O)Cc2cc(NC(=O)Nc3ccccc3)ccc2O[C@H]1CN(C)CC1CC1`, the inhibition was -1.7% (inactive). `C[C@@H]1CN([C@H](C)CO)C(=O)c2cc(NS(=O)(=O)c3cn(C)cn3)ccc2O[C@H]1CN(C)C(=O)Nc1ccc(F)cc1` was tested, and the inhibition was 9.51% (inactive). In the case of `C[C@@H]1CCCCO[C@@H](CN(C)C(=O)c2ccncc2)[C@@H](C)CN([C@@H](C)CO)C(=O)c2cc(NS(=O)(=O)c3cccs3)ccc2O1`, the inhibition was -2.75% (inactive). For `C[C@@H]1CN([C@H](C)CO)C(=O)Cc2cc(NC(=O)Nc3ccc4c(c3)OCO4)ccc2O[C@@H]1CN(C)CC1CC1`, the inhibition was 24.2% (active). With `CC(C)NC(=O)N(C)C[C@H]1Oc2ccc(N(C)C)cc2CC(=O)N([C@H](C)CO)C[C@@H]1C` the inhibition was 0.831% (inactive).
